Source: paper PMC7862700, “An all-to-all approach to the identification of sequence-specific readers for epigenetic DNA modifications on cytosine”

How the values were obtained:
Experiment in all cases: DAPPL (digital affinity profiling via proximity ligation, sequencing); 10 mM Tris-HCl pH 7.5, 50 mM NaCl, 1 mM DTT, 4% glycerol, room temperature, 30 min; GST-TFs on glutathione beads, 16-mer random dsDNA library, 0.1% formaldehyde crosslink after washing; high values mean tight binding
Conditions in all cases: protein: recombinant; tags: N-terminal GST; dsDNA, one strand shown
FLI1 = biological target: T1, FLI1 (Homo sapiens, UniProt Q01543 1-452)
T1 sequence: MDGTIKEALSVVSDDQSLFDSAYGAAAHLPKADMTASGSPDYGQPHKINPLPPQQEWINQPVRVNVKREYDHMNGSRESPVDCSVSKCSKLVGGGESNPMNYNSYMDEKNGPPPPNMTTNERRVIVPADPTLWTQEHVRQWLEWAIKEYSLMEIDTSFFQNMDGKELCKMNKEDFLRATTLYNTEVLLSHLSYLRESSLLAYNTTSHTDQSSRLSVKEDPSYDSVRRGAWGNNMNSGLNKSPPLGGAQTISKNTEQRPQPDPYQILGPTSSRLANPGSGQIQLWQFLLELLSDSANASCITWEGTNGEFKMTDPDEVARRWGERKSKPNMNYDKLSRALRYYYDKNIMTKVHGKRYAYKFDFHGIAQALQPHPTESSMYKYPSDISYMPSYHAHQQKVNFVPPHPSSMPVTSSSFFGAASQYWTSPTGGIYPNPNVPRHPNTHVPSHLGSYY
Outline: (§1)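 Human transcription factors carrying a GST fusion were produced in yeast, bound to glutathione beads, tagged with DNA barcodes and pooled together with a tag-only sample. Each pool was held with 200 nmole of a random double-stranded 16-mer DNA library in Tris/NaCl/DTT/glycerol buffer for 30 min at room temperature, then washed, crosslinked in 0.1% formaldehyde, proximity-ligated with BsaI/T4 ligase (1 h, 37 °C), PCR-amplified and sequenced on an Illumina NextSeq500. Binding signal is the read frequency of each hexamer for a given factor divided by its frequency in the tag-only sample.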

ELK1 = biological target: T2, ELK1 (Homo sapiens, UniProt P19419 1-428)
T2 sequence: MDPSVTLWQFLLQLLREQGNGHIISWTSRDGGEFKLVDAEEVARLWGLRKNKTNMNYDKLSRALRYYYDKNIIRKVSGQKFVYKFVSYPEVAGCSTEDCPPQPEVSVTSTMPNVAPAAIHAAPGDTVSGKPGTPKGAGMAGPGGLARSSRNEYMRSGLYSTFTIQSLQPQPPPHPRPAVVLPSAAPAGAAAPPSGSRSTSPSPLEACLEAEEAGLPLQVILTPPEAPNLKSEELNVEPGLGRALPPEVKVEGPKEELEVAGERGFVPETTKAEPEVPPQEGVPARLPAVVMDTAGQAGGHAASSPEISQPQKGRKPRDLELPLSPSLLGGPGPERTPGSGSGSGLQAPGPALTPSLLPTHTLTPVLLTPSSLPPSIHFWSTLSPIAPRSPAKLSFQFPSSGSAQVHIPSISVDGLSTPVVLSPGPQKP
Outline: as §1

GABPA = biological target: T3, GABPA (Homo sapiens, UniProt Q06546 1-454)
T3 sequence: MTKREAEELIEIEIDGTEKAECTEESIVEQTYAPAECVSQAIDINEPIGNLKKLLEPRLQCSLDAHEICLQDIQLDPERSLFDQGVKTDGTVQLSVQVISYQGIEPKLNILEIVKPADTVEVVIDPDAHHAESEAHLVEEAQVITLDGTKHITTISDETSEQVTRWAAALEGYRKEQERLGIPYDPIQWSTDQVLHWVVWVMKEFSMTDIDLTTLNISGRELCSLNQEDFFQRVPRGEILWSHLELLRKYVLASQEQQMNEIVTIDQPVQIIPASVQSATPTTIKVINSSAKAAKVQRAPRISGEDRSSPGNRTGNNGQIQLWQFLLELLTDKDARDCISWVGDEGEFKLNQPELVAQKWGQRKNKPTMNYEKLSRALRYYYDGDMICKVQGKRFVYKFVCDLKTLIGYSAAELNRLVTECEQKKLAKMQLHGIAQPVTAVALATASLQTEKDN
Outline: as §1

ERG = biological target: T4, ERG (Homo sapiens, UniProt P11308 1-479)
T4 sequence: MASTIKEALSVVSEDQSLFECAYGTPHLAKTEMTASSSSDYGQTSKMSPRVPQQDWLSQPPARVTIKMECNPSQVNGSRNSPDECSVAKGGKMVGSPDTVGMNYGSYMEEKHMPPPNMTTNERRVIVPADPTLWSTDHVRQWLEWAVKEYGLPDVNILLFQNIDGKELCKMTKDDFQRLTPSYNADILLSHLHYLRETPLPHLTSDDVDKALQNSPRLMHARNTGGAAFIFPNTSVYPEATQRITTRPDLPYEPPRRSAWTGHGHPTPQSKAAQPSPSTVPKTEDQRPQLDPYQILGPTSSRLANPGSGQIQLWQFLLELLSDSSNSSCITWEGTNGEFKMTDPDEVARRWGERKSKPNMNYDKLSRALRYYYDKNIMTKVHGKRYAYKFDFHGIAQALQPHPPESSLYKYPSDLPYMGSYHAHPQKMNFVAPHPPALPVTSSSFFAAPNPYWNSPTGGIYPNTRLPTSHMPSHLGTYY
Outline: as §1

ELF1 = ELF1 (Homo sapiens, UniProt P32519 1-619)
Outline: as §1

EHF = biological target: T5, EHF (Homo sapiens, UniProt Q9NZC4 1-300)
T5 sequence: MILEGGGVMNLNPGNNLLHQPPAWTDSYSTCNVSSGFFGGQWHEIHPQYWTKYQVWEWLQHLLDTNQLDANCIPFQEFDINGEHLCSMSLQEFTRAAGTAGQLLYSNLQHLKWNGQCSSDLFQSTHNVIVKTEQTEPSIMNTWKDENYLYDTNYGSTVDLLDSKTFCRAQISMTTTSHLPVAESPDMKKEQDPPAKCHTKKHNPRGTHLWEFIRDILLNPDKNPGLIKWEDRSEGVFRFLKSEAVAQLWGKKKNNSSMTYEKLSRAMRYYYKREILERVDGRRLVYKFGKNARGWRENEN
Outline: as §1

SPI1 = SPI1 (Homo sapiens, UniProt P17947 1-270)
Outline: as §1

SPIB = SPIB (Homo sapiens, UniProt Q01892 1-262)
Outline: as §1

ELK3 = biological target: T6, ELK3 (Homo sapiens, UniProt P41970 1-407)
T6 sequence: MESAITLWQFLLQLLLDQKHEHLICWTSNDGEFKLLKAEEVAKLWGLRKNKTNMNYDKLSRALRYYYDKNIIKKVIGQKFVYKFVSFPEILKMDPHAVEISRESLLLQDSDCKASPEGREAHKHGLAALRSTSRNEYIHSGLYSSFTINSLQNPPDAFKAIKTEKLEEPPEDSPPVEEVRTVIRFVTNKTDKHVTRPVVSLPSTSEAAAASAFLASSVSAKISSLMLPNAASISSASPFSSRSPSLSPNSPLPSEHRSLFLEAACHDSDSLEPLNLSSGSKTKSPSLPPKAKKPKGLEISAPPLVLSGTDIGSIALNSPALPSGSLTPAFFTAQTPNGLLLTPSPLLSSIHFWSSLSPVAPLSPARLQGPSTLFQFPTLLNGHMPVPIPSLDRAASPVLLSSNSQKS
Outline: as §1

Sequence of ELF1 (P32519 whole entry): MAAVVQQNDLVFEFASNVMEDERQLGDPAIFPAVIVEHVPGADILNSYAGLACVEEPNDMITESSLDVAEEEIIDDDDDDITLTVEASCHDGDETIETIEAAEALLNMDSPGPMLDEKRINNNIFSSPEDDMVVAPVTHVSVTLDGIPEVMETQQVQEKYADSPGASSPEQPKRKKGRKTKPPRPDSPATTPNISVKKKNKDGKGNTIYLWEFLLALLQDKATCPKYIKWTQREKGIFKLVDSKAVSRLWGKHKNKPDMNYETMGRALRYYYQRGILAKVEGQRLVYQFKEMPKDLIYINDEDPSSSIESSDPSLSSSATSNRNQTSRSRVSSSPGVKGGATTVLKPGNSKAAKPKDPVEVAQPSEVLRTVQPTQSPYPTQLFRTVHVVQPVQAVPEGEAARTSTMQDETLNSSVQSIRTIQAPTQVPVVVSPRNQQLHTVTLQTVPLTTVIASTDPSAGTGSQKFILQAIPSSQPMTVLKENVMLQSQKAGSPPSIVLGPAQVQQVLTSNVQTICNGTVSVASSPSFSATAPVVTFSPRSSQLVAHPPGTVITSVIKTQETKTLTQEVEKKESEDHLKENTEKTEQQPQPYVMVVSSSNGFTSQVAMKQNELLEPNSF
Sequence of SPIB (Q01892 whole entry): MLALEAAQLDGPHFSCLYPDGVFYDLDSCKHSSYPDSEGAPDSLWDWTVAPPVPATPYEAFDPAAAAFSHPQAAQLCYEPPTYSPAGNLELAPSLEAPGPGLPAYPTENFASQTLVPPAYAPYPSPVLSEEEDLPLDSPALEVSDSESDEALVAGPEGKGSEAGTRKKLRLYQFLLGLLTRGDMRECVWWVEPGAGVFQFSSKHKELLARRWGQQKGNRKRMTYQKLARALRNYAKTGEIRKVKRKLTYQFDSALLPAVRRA

TACTAA
binding signal (FLI1): 1.2 fold enrichment (6-mer frequency, TF over GST control)
binding signal (ELK1): 1.23 fold enrichment (6-mer frequency, TF over GST control)
binding signal (GABPA): 1.36 fold enrichment (6-mer frequency, TF over GST control)
binding signal (ERG): 1.29 fold enrichment (6-mer frequency, TF over GST control)
binding signal (ELF1): 1.28 fold enrichment (6-mer frequency, TF over GST control)
binding signal (EHF): 1.3 fold enrichment (6-mer frequency, TF over GST control)
binding signal (SPI1): 1.25 fold enrichment (6-mer frequency, TF over GST control)
binding signal (SPIB): 1.23 fold enrichment (6-mer frequency, TF over GST control)
binding signal (ELK3): 1.24 fold enrichment (6-mer frequency, TF over GST control)
